Screening results (PubChem)
PKA-R1A activ = activators of PKA-R1A holoenzyme, primary screen, biochemical, fluorescence polarization, Cy5-IP20, bovine R1A, mouse PKAc; activation, % at 11.4 µM; 340,000 compounds, 0.083% hits; cAMP-dependent protein kinase type I-alpha regulatory subunit (Bos taurus) + …; AID 504707, 2011; PKA-R1A dissociation; scaled: DMSO 0%, 113 µM cGMP 100%;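 active means percent activation above the mean of all tested compounds plus 3 SD, cut at about 19% in these data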;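 further: higher means more PKAc released from R1A so a rise in polarization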
PKA-R2B activ = activators of PKA-R2B holoenzyme, primary screen, biochemical, fluorescence polarization, Cy5-IP20, human; cAMP-dependent protein kinase catalytic subunit beta (Homo sapiens) + cAMP-dependent …; PKA-R2B holoenzyme dissociation; R2B truncated from residue 108, S112A mutant; 0% DMSO only, 100% 113 µM cGMP; 340,000 compounds, 0.079% hits; activation, % at 11.4 µM;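 active means activation above a cutoff set at the mean over all compounds plus 3 SD, cut at about 18% in these data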;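 further: higher means more holoenzyme dissociation and a rise in polarization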
VLA-4 inh = inhibition in human VLA-4 binding assay, primary screen, VLA-4 allosteric modulator project, MLPCN library, flow cytometry, VLA-4 expressing cells; Integrin alpha-4 (Homo sapiens), P13612; ligand binding flow cytometry; inhibition, % (about 7 µM as worked out from the volumes in the protocol); 330,000 compounds, 0.2% hits; AID 2557, 2010; in the data active means inhibition above about 50%
CendR NRP1 mod = modulators of CendR peptide binding to NRP-1, primary screen, biochemical, fluorescence polarization, uHTS | FAM-RPARPAR peptide binding to NRP-1 | inhibition, % at 25 µM | 360,000 compounds, 0.85% hits | Neuropilin-1 (Homo sapiens), O14786;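 active means inhibition or corrected inhibition above about 18%, plus a signal ratio from 0.5 to 1.5, limit read from the data, passing the limit was not always enough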
ATG4B inhibitor = ATG4B protease inhibitors, primary screen, biochemical, fluorescence, uHTS | Cysteine protease ATG4B (Homo sapiens), Q9Y4P1 | ATG4B cleavage of LC3-PLA2, NBD-HPC fluorescence, 1 h | inhibition, % at 8.33 µM | 340,000 compounds, 0.51% hits | AID 504462, 2011
VLA-4 allo CP = retest of VLA-4 allosteric modulators, confirmation, cell-based, cherry-picked plates, U937, HUTS-21 LIBS antibody | inhibition, % at 6.7 µM | U937 cells, HUTS-21 LIBS mAb binding, flow cytometry; LDV ligand present at threefold Kd | 1,300 compounds, 2% hits | shares compounds with VLA-4 inh;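 further: 0% = ligand without compound and 100% = no ligand background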
The depositor's hits bear a star; . = no result shown. Only some compounds are listed: those with a hit (about 1.6% of all), similar ones and a draw of the others. Unless noted, no stated cut-off is given here; in the data, active means inhibition above about 40%; inactive means the rest.

SMILES	PKA-R1A activ	PKA-R2B activ	VLA-4 inh	CendR NRP1 mod	ATG4B inhibitor	VLA-4 allo CP
COc1cc(NS(=O)(=O)c2ccc(N)cc2)ncn1	.	.	63*	.	.	-4
CCOC(=O)c1c(C)oc2c1c(C=NC1CCS(=O)(=O)C1)c(O)c1ccccc12 (stereo not drawn)	-1	-10	5	-7	-8	.
COc1cc(CCCN2C(=O)C(=O)NC[C@@H]2CCCCN)cc(OC)c1OC	-2	2	3	4	-5	16
COC(=O)c1cc(C(=O)Nc2nnc(CC(C)(C)C)s2)cc([N+](=O)[O-])c1	-13	-8	51*	8	-5	-1
CC(OC(=O)c1c[nH]c2ccccc12)C(=O)N1CCCC1 (stereo not drawn)	-3	-9	13	2	-5	.
O=C(CSc1nc(-c2ccc(F)cc2)cc(C(F)(F)F)n1)NCCN1CCOCC1	-10	-2	0	5	-10	.
Cc1ccc(C(=O)OCC(=O)Nc2cccc(Cl)c2C)c(O)c1	-6	-8	1	-8	-4	-5
CCC(=O)Nc1ccc2c(c1)ncn2-c1ccccc1	1	3	53*	-5	-7	-4
CCCC(C(=O)NC1CCCC1)N(Cc1ccccc1)C(=O)c1snc(C(N)=O)c1N (stereo not drawn)	-10	-2	1	0	-6	.
CC(=O)c1ccc(NC(=O)CN2C(=O)NC(C)(C3CCCCC3)C2=O)cc1 (stereo not drawn)	-11	1	3	10	-27	.
O=C(Nc1cccc(Cl)c1)Nc1ccccc1C(=O)O	2	-3	8	7	4	-6
Cc1cc(NC(=O)Cn2c(=O)oc3ccccc32)no1	-7	-10	4	11	3	0
O=C(C[C@H]1C/C=C\CC[C@H](Cc2ccc(F)cc2)C(=O)OCCNC1=O)NCCO	-7	-6	15	5	1	.
CCC(=NCCc1c(C)[nH]c2ccc(C)cc12)C1=C(O)CC(c2ccccc2)CC1=O (stereo not drawn)	-5	0	46	16	33	22
O=C(CCSc1ccc(Br)cc1)c1ccc(O)cc1	-1	9	41	-3	9	-13
CC[C@]12c3[nH]c4ccccc4c3CCN1C(=O)C(CC(=O)NCc1ccco1)C[C@@H]2C(=O)N1CCN(C(=O)C2CC2)CC1 (stereo partly drawn)	1	-4	58*	-8	-3	-3
Cc1ccc(NC(=O)C2CCN(C(=O)c3ccccc3C)CC2)nc1	-3	-3	2	0	-1	8
CCOC(=O)CSc1nc2sc(C)c(C)c2c(=O)n1C	1	0	2	-6	-2	.
CC1=C(C(=O)N2CCCCCC2)CC(CC(=O)NC2CCCCC2)C(=O)N1Cc1ccc(F)cc1 (stereo not drawn)	.	.	.	-17	.	.
CCOc1ccccc1/C=C(/C#N)C(N)=O	-2	-3	1	0	0	2
CCN(CC)S(=O)(=O)c1ccc(N2CC(C(=O)NCCc3c[nH]c4ccccc34)CC2=O)cc1 (stereo not drawn)	4	-7	.	-8	-10	.
COc1cccc(C(=O)O/N=C(\N)c2ccncc2)c1	-8	0	9	12	6	.
COc1ccc2cc1Oc1ccc(cc1)CC1c3c(cc(OC)c4c3Oc3cc5c(cc3O4)CCNC5C2)CCN1C (stereo not drawn)	14	0	52*	3	-6	14
CCC(CC)NC(=O)Nc1cccc(C)c1C	-4	2	45	11	-14	8
COc1cccc(-c2sc3ccccc3c2-c2ccc(OCCN3CCCCC3)cc2)c1	0	4	45	8	-2	20
SMILES	PKA-R1A activ	PKA-R2B activ	VLA-4 inh	CendR NRP1 mod	ATG4B inhibitor	VLA-4 allo CP
Cn1nc(C(=O)NCc2ccccc2Cl)c2c1-c1ccccc1S(=O)(=O)C2	1	0	-7	-1	6	.
CCCOc1ccccc1/C=C(\C#N)C(=O)Nc1cccc(C)n1	8	1	6	4	0	.
CCOC(=O)c1[nH]c2ccccc2c1NC(C)=O	-7	6	68*	1	-3	-4
Cc1cc(N2CCN(C)CC2)ccc1NC(=O)c1c2c(nc3ccccc13)CCN(Cc1ccccc1)C2	-14	-1	26	-4	-5	.
Cc1ccc(-c2cc(C(=O)N3CCN(C4CCS(=O)(=O)C4)CC3)c3ccccc3n2)cc1 (stereo not drawn)	-2	-2	-12	8	-24	-11
CC(C)(C)c1ccc(C(=O)NCCCN2CCN(CCCNC(=O)c3ccc(C(C)(C)C)cc3)CC2)cc1	-1	0	40	-14	-9	9
CN(C)CCNc1nc2sc3c(c2c(=O)n1CCc1ccccc1)CCCCC3	3	0	3	-2	-4	.
Nc1cc(S(=O)(=O)C(F)(F)F)ccc1C(=O)O	-5	-4	6	18	8	.
Cc1ccnc(NS(=O)(=O)c2ccc(N)cc2)n1	-1	12	7	1	0	-1
COc1cc(/C=C2/S/C(=N/S(=O)(=O)c3ccccc3)NC2=O)c([N+](=O)[O-])cc1OC	8	9	52*	-48	-13	-2
CN1C(=O)C(C)(C)c2cc(S(=O)(=O)NCc3ccc(Cl)cc3)ccc21	-8	-4	0	-14	-4	0
CC1=C(C(=O)OCC2CCCO2)C(c2ccncc2)C2=C(CCCC2=O)N1 (stereo not drawn)	1	3	92*	8	4	1
Cc1ccccc1C(=O)N1CCC(C(=O)Nc2ccccc2Cl)CC1	0	-5	2	-1	2	0
COC(=O)[C@]1(Cc2ccccc2)N[C@H](CN(C)C(=O)c2ccc(C(C)(C)C)cc2)[C@@H]2C(=O)N(Cc3ccccc3)C(=O)[C@@H]21	-3	-4	15	-14	-4	1
Cc1cccc(NC(=O)COC(=O)c2cccc3c2C(=O)c2ccccc2C3=O)c1C	-10	-1	3	4	32	.
CCN(c1c(C)n(C)n(-c2ccccc2)c1=O)S(C)(=O)=O	-3	-3	5	10	-6	.
COc1cccc(C(=O)O/N=C(\N)c2ccc(C)cc2)c1	1	5	42	-1	-2	-22
Cc1ccc(F)c(S(=O)(=O)NC(=O)C2(C)CCN2C(=O)Cc2cc(F)ccc2F)c1 (stereo not drawn)	.	.	.	-4	.	.
Cc1cc(-c2nnc(SCC(=O)Nc3ccccc3C(F)(F)F)o2)c(C)n1-c1ccccc1	-2	-1	15	4	-13	.
